Assay results from PubChem BioAssay (NCI).
About 83,000 compounds went through this panel and 20% of them were active in at least one assay; those are over-represented in the sample as a whole.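 Interpretation: 100, growth as untreated; towards 0, rising growth inhibition; 0, no net growth; 0 to -100, cell death. Compounds scoring below 10 were considered active.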 Values without a mark were called inactive. Active and inactive are the calls of the source.

How the values were obtained:
Test in all cases: NCI-60 one-dose screen, 48 h (100 = growth as untreated, 0 = no growth, -100 = all killed)
DU-145 prostate = conditions: 10 µM
K-562 leukemia = conditions: 10 µM
MALME-3M melanoma = conditions: 10 µM
MDA-MB-231 breast = conditions: 10 µM
RXF 393 renal = conditions: 10 µM
SF-268 CNS = conditions: 10 µM
SF-295 CNS = conditions: 10 µM
SF-539 CNS = conditions: 10 µM
UACC-257 melanoma = conditions: 10 µM
M14 melanoma = conditions: 10 µM
HCT-15 colon = conditions: 10 µM
SNB-75 CNS = conditions: 10 µM
SNB-19 CNS = conditions: 10 µM
U251 CNS = conditions: 10 µM
PC-3 prostate = conditions: 10 µM
SK-MEL-5 melanoma = conditions: 10 µM
UACC-62 melanoma = conditions: 10 µM unless noted
LOX IMVI melanoma = conditions: 10 µM
SK-MEL-28 melanoma = conditions: 10 µM
HT29 colon = conditions: 10 µM

N=c1c(C(=O)OCc2ccccc2)ncc(CCl)n1O
growth (DU-145 prostate): 102%
growth (K-562 leukemia): 109%
growth (MALME-3M melanoma): 113%
growth (MDA-MB-231 breast): 95.8%
growth (RXF 393 renal): 94.9%
growth (SF-268 CNS): 94.9%
growth (SF-295 CNS): 124%
growth (SF-539 CNS): 104%
growth (UACC-257 melanoma): 81.8%
growth (M14 melanoma): 94.1%
growth (HCT-15 colon): 99.7%
growth (SNB-75 CNS): 83.6%
growth (SNB-19 CNS): 95.6%
growth (U251 CNS): 71.4%
growth (PC-3 prostate): 95.9%
growth (SK-MEL-5 melanoma): 96.9%
growth (UACC-62 melanoma): 91.1%
growth (LOX IMVI melanoma): 42.2%
growth (SK-MEL-28 melanoma): 98.1%

O=C(CS)Nc1ccc2ccccc2c1
growth (DU-145 prostate): 113%
growth (K-562 leukemia): 96.8%
growth (MALME-3M melanoma): 126%
growth (MDA-MB-231 breast): 106%
growth (RXF 393 renal): 82.8%
growth (SF-268 CNS): 85.8%
growth (SF-295 CNS): 123%
growth (SF-539 CNS): 99.5%
growth (UACC-257 melanoma): 133%
growth (M14 melanoma): 111%
growth (HCT-15 colon): 75.9%
growth (SNB-75 CNS): 112%
growth (SNB-19 CNS): 101%
growth (U251 CNS): 98%
growth (PC-3 prostate): 70%
growth (SK-MEL-5 melanoma): 91.9%
growth (UACC-62 melanoma): 94.1%
growth (LOX IMVI melanoma): 86.7%
growth (SK-MEL-28 melanoma): 102%

O=c1c2ccccc2c(Br)c(Br)c2ccccc12
growth (DU-145 prostate): 114%
growth (K-562 leukemia): 52.6%
growth (MALME-3M melanoma): 94.7%
growth (MDA-MB-231 breast): 115%
growth (RXF 393 renal): 48%
growth (SF-268 CNS): 110%
growth (SF-295 CNS): 99.4%
growth (SF-539 CNS): 98.6%
growth (UACC-257 melanoma): 66.2%
growth (M14 melanoma): 5.89% (active)
growth (HCT-15 colon): 98%
growth (SNB-75 CNS): 119%
growth (SNB-19 CNS): 101%
growth (U251 CNS): 91%
growth (PC-3 prostate): 95.7%
growth (SK-MEL-5 melanoma): 109%
growth (UACC-62 melanoma): 95.6%
growth (LOX IMVI melanoma): 3.1% (active)
growth (SK-MEL-28 melanoma): 106%

COc1cc(-c2ccc(NC(=O)NC3CC3)c(OC)c2)ccc1NC(=O)NC1CC1
growth (DU-145 prostate): 84.9%
growth (K-562 leukemia): 31.2%
growth (MALME-3M melanoma): 102%
growth (MDA-MB-231 breast): 71.1%
growth (RXF 393 renal): 73%
growth (SF-268 CNS): 62.8%
growth (SF-295 CNS): 75.9%
growth (SF-539 CNS): 67.2%
growth (UACC-257 melanoma): 26.5%
growth (M14 melanoma): 75.7%
growth (HCT-15 colon): 31.2%
growth (SNB-75 CNS): 89.4%
growth (SNB-19 CNS): 84.7%
growth (U251 CNS): 37.4%
growth (PC-3 prostate): 41.6%
growth (SK-MEL-5 melanoma): 47.6%
growth (UACC-62 melanoma): 70.7%
growth (LOX IMVI melanoma): 36.8%
growth (SK-MEL-28 melanoma): 86.7%

O=c1cc(-c2ccccc2)[nH]c2c1CCCC2
growth (DU-145 prostate): 21.2%
growth (K-562 leukemia): 23.2%
growth (MALME-3M melanoma): 31.6%
growth (MDA-MB-231 breast): 33.8%
growth (RXF 393 renal): -21.7% (active)
growth (SF-268 CNS): 57.3%
growth (SF-295 CNS): 18.1%
growth (SF-539 CNS): 3.77% (active)
growth (UACC-257 melanoma): 46.9%
growth (M14 melanoma): 8.23% (active)
growth (HCT-15 colon): 25%
growth (SNB-75 CNS): -7.33% (active)
growth (SNB-19 CNS): 39.4%
growth (U251 CNS): 27.9%
growth (PC-3 prostate): 28.5%
growth (SK-MEL-5 melanoma): 7.3% (active)
growth (UACC-62 melanoma): 35.2%
growth (LOX IMVI melanoma): 37.4%
growth (SK-MEL-28 melanoma): 52.1%

C/C(=N/NC(N)=O)c1ccco1
growth (DU-145 prostate): 110%
growth (K-562 leukemia): 88.3%
growth (MALME-3M melanoma): 93.4%
growth (MDA-MB-231 breast): 118%
growth (RXF 393 renal): 108%
growth (SF-268 CNS): 104%
growth (SF-295 CNS): 104%
growth (SF-539 CNS): 101%
growth (UACC-257 melanoma): 83%
growth (M14 melanoma): 91.8%
growth (HT29 colon): 99.5%
growth (SNB-75 CNS): 91.5%
growth (SNB-19 CNS): 101%
growth (U251 CNS): 96.8%
growth (PC-3 prostate): 76.3%
growth (SK-MEL-5 melanoma): 105%
growth (UACC-62 melanoma): 102%
growth (LOX IMVI melanoma): 95.4%
growth (SK-MEL-28 melanoma): 117%

O=[N+]([O-])c1ccc(Sc2ccncn2)c([N+](=O)[O-])c1
growth (DU-145 prostate): 85.4%
growth (K-562 leukemia): 26.3%
growth (MALME-3M melanoma): 86.6%
growth (MDA-MB-231 breast): 84.1%
growth (RXF 393 renal): 81.7%
growth (SF-268 CNS): 89%
growth (SF-295 CNS): 113%
growth (SF-539 CNS): 22.9%
growth (UACC-257 melanoma): 64.7%
growth (M14 melanoma): 8.79% (active)
growth (HCT-15 colon): 85.3%
growth (SNB-75 CNS): 81.8%
growth (SNB-19 CNS): 106%
growth (U251 CNS): 106%
growth (SK-MEL-5 melanoma): 93.1%
growth (UACC-62 melanoma): 74.1%
growth (LOX IMVI melanoma): 4.84% (active)
growth (SK-MEL-28 melanoma): 96.1%

O=c1cc(-c2ccccc2)nc2cc(-c3ccco3)[nH]n12
growth (DU-145 prostate): 115%
growth (K-562 leukemia): 42.8%
growth (MALME-3M melanoma): 84.2%
growth (MDA-MB-231 breast): 98.8%
growth (RXF 393 renal): 100%
growth (SF-268 CNS): 93.8%
growth (SF-295 CNS): 110%
growth (SF-539 CNS): 81.8%
growth (UACC-257 melanoma): 43.8%
growth (M14 melanoma): 77.8%
growth (HCT-15 colon): 67.8%
growth (SNB-75 CNS): 79.4%
growth (SNB-19 CNS): 95.8%
growth (U251 CNS): 90.5%
growth (PC-3 prostate): 78.7%
growth (SK-MEL-5 melanoma): 83.1%
growth (UACC-62 melanoma): 67.8%
growth (LOX IMVI melanoma): 86.1%
growth (SK-MEL-28 melanoma): 88.6%
